Experimental data as given in PubChem BioAssay (NCATS).
Records with an inconclusive call do not appear. Entries that show only a call come without a potency. Activity calls are given as the source filed them. The call rests on the fitted dose curve; in most records, active means well fitted cell-killing curve with a large enough effect; inconclusive means small, poorly fitted or top-dose-only effect, or effect the other way; inactive means flat fitted curve, though single readings scatter.

The compounds below were run on Tov112D (assay: Primary qHTS to identify gynecologic anti-cancer compounds using libraries of approved drugs and bioactive compounds (AID 1345084; further: nearly all actives have a fitted effect of over 55% in size)). Settings: Gynecologic cancer cell panel viability, ATPlite luminescence, 48 h; series mostly up to 57.5 µM.
In short: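 Measured: luminescence after ATPlite addition (15 min, RT). Exposure: 48 h, 37 C, 5% CO2.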

Structure (SMILES) | Potency | activity change, negative = cytotoxicity
CC1(O)CCC2C(C(=O)O)=COC(OC3OC(CO)C(O)C(O)C3OC(=O)/C=C/c3ccc(O)cc3)C21 (stereo not drawn) | inactive | 
Cn1c(=O)c2nc(/C=C/c3cccc(Cl)c3)n(C)c2n(C)c1=O | inactive | 
C=C1CCC2(OC1)OC1CC3C4CC=C5CC(O)CC(O[C@@H]6OC[C@@H](O)[C@H](O)[C@H]6O)C5(C)C4CCC3(C)C1(O)C2C (stereo partly drawn) | inactive | 
COc1cc(C/C(=C/NC(C)=O)N(CC(=O)Cc2ccccc2)C(C)=O)cc2c1OCO2 | inactive | 
CCOC(=O)c1ccnc(CNCC(=O)N(CC)CCN(C)C)c1 | inactive | 
CC(=O)c1c(O)cc2cccc3c2c1CC(C)(O)O3 (stereo not drawn) | inactive | 
C/C=C(\C)C(=O)O[C@@H](C)[C@H]1CC[C@]2(O)C3CCC4C[C@@H](OC5CC(OC)C(OC6CC(OC)C(OC7CC(OC)C(OC8OC(C)C(OC9OC(CO)C(O)C(O)C9O)C(OC)C8O)C(C)O7)C(C)O6)C(C)O5)CC[C@]4(C)C3[C@H](O)[C@@H](O)[C@]12C (stereo partly drawn) |  | 8.06% [at 6.55 µM] (inactive)
C/C(=C\CCC(C(=O)O)C1CCC2(C)C3=C(CCC12C)C1(C)CCC(=O)C(C)(C)C1CC3)C(=O)O (stereo not drawn) | inactive | 
Cc1cc(C)cc(NC(=O)Cc2ccc(OC(C)(C)C(=O)O)cc2)c1 | inactive | 
CC1CC(O)CC(C)(C)C1(O)CCO (stereo not drawn) | inactive | 
CC(C)(C)NCC(O)COc1cccc2c1CCCC2=O (stereo not drawn) | inactive | 
CC(CCC1C(C(=O)O)=CC(=O)CC1(C)C)O[C@@H]1O[C@H](CO)[C@@H](O)[C@H](O)[C@H]1O (stereo partly drawn) | inactive | 
CN1CCC(c2c[nH]c3ccc(NC(=O)c4ccc(F)cc4)cc23)CC1 | inactive | 
C=CC(C)(C)C1(CC2NC(=O)C3CCCN3C2=O)C(=O)Nc2cc3c(cc21)C=CC(C)(C)O3 (stereo not drawn) | inactive | 
CC1=C2C(=O)C=C(CO)[C@@H]2[C@H]2OC(=O)[C@H](C)[C@@H]2[C@@H](O)C1 | inactive | 
NC(=O)c1cccc(-c2cc(O)cc(OC(=O)NC3CCCCC3)c2)c1 | inactive | 
CC(=O)O[C@@H]1[C@@H](OC(=O)/C=C/c2ccccc2)[C@H](C)O[C@@H](O[C@H]2[C@@H]3C=CO[C@@H](O[C@@H]4O[C@H](CO)[C@@H](O)[C@H](O)[C@H]4O)[C@@H]3[C@@]3(CO)O[C@@H]23)[C@@H]1OC(C)=O | inactive | 

Structure (SMILES) | Potency | activity change, negative = cytotoxicity
CCOC(=O)c1ccc(N(C)c2csc(-c3ccccc3)n2)cc1 | inactive | 
C[C@]12CCC(=O)C=C1[C@@H](O)C[C@@H]1[C@@H]2[C@@H](O)C[C@@]2(C)[C@H]1CC[C@]2(O)C(=O)CO | inactive | 
C=C1CC23CC1(O)CCC2C1=CC2OC(=O)C(C)(C2O)C1C3C(=O)O (stereo not drawn) | inactive | 
CCOc1c2c(c(OCC)c3ccccc13)C(=O)N(c1ccc(CC(=O)NS(=O)(=O)c3ccccc3)cc1)C2 | inactive | 
CCCC(N[C@@H](C)C(=O)N1[C@H](C(=O)O)C[C@@H]2CCCC[C@@H]21)C(=O)OCC (stereo partly drawn) | inactive | 
CC(=O)OC[C@]12[C@H](OC(C)=O)C(=O)[C@@H]3[C@@H](OC(C)=O)[C@@]14O[C@@]3(C)COC(=O)c1cccnc1[C@@H](C)[C@H](C)C(=O)O[C@@H]([C@H](OC(C)=O)[C@@H]2OC(C)=O)[C@]4(C)O | inactive | 
COCCN(C)Cc1ccc2nc3sc(C(=O)N(C)C4CCCCC4)cn3c2c1 | inactive | 
COc1cccc(-c2ccc([C@@H](Oc3cc(-c4ccc(C[C@H](N)C(=O)O)cc4)nc(N)n3)C(F)(F)F)cc2)c1 | inactive | 
CO[C@@H](Cc1ccc(OCCc2nc(-c3ccccc3)oc2C)c2ccsc12)C(=O)O | inactive | 
O=C(O)[C@H]1CCCC[C@H]1C(=O)N1CCc2ccccc2[C@H]1CN1C(=O)c2ccccc2C1=O | inactive | 
CO/N=C(/C(=O)N[C@@H]1C(=O)N2C(C(=O)O)=C(CSC(=O)c3ccco3)CS[C@H]12)c1csc(N)n1 | inactive | 
COc1cc(-c2cccc(O)c2)cc2c1OCO2 | inactive | 
Cc1c(-c2ccnn2C)cc(C(=O)NCc2ccc(S(C)(=O)=O)cn2)c(=O)n1-c1cccc(C(F)(F)F)c1 | inactive | 
CNc1nc(Nc2cnn([C@H]3CCN(C4COC4)C[C@@H]3F)c2Cl)ncc1C(F)(F)F | inactive | 
O=C(O)c1cc(O[C@@H]2O[C@H](CO[C@@H]3OC[C@@H](O)[C@H](O)[C@H]3O)[C@@H](O)[C@H](O)[C@H]2O)c2ccccc2c1O | inactive | 
CC(C)(O)C1=CCC23COC(C2)C(O)(C(=O)O)CCC13 (stereo not drawn) | inactive | 
